Results published in PubChem BioAssay.
Values joined by “and” are separate entries in the source; they are usually repeats but may differ in a detail not shown here. Equal entries are not always repeated. Active and inactive are the calls of the source.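 The calls were made as follows, unless noted: active = thallium flux through the channel raised or lowered by more than 3 SD from vehicle-only wells, actives on both sides; inactive = the rest.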

How the values were obtained:
[1] = tested on: Hepatitis C virus NS3 helicase; experiment: blockers of NS3h binding to DNA – biochemical, fluorescence polarization, NIH Clinical Collection, primary screen (AID 743270; call rule not given here); settings: NS3 helicase binding to Cy5-dT15 DNA, stronger effect = higher value, concentration not given here
[2] = target: Single-stranded DNA-binding protein (Escherichia coli (strain K12)) (UniProt P0AGE0); experiment: SSB-ssDNA binding inhibitors – biochemical, fluorescence polarization, NIH Clinical Collection, counter-screen for HCV NS3 helicase inhibitor project (AID 743271; in the data active = inhibition above about 28%); settings: E. coli SSB-DNA binding, stronger effect = higher value, concentration not given here
[3] = compounds distorting NS3 helicase fluorescence signal – biochemical, NIH Clinical Collection, artefact control for HCV NS3 helicase inhibitor project (AID 743272; call rule not given here;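 also: HCV NS3 helicase with a Cy5 labelled single stranded DNA probe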); settings: fluorescence interference counterscreen, HCV NS3 helicase assay; stronger effect = lower value
[4] = Wnt pathway potentiators raising nuclear beta-catenin – imaging, WNT3A-conditioned medium, mouse C2C12, NPC library, primary screen (AID 1117326; in the data active = nuclear beta-catenin stimulation mostly above about 4.2%, no sharp cut-off; inactive = mostly below about 10%); settings: stronger effect = higher value
[5] = stimulators of insulin release from INS-1E, primary screen, cell-based, 5 mM glucose, NPC library (AID 1117329;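 active = compound raises insulin release from rat beta cells at 5 mM glucose, no numeric limit stated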); settings: rat INS-1E insulin secretion, at 10 µM, stronger effect = higher value
[6] = growth inhibition of GSK3B-pretreated HCT116 cells – cell-based, CellTiter-Glo, 0.2 to 20 µM (AID 1117336;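 active = compounds lowering colon cancer cell viability after pretreatment blocking the GSK3B kinase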); settings: HCT116 viability after GSK3B inhibitor, at 20 µM, stronger effect = higher value
[7] = inhibition of endothelial tube formation, primary screen, imaging, VEGF stimulated, CD31 staining, tube area, NPC library (AID 1117340;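 active = compound that reduces growth-factor-driven endothelial tube area in a mixed cell culture, no cutoff stated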); settings: VEGF-stimulated ADSC/ECFC co-culture, at 10 µM, stronger effect = higher value
[8] = GLP1 release stimulators, primary, NCI-H716, NPC library (AID 1117341;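 active = compound raises GLP1 secretion from the human gut endocrine cells, with no numeric limit stated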); settings: NCI-H716 cells, at 10 µM, stronger effect = higher value
[9] = HCT116 colon cancer cell growth inhibition, primary screen, CellTiter-Glo luminescence, NPC library (AID 1117342;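 active = compounds that lower survival of HCT116 colon cancer cells in the luminescence readout, no numeric limit stated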); settings: at 20 µM (top of the series)
[10] = reduced SW480 viability measured with CellTiter-Glo, NPC library, primary (AID 1117343;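 active = compounds that lower viability of the colon cancer cells in the luminescence readout, with no numeric limit stated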); settings: CellTiter-Glo luminescence; at 20 µM (top of the series)
[11] = NPC library primary testing for decreased DLD-1 cell viability via CellTiter-Glo (AID 1117346;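 active = compounds that lower survival of DLD-1 colon cancer cells in the luminescence readout, no cutoff given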); settings: DLD-1 viability, CellTiter-Glo luminescence; at 20 µM (top of the series)
[12] = target: 6-phosphogluconate dehydrogenase, decarboxylating (Homo sapiens) (UniProt P52209); experiment: inhibition of human phosphogluconate dehydrogenase – biochemical, recombinant enzyme, NADPH absorbance, primary screen (AID 1159550;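 active = at least 20% inhibition of 6-phosphogluconate dehydrogenase activity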); settings: recombinant 6PGD, NADPH absorbance 341 nm; at 10 µM; stronger effect = higher value
Sequence of 6-phosphogluconate dehydrogenase, decarboxylating (Homo sapiens) (P52209 whole entry, looked up): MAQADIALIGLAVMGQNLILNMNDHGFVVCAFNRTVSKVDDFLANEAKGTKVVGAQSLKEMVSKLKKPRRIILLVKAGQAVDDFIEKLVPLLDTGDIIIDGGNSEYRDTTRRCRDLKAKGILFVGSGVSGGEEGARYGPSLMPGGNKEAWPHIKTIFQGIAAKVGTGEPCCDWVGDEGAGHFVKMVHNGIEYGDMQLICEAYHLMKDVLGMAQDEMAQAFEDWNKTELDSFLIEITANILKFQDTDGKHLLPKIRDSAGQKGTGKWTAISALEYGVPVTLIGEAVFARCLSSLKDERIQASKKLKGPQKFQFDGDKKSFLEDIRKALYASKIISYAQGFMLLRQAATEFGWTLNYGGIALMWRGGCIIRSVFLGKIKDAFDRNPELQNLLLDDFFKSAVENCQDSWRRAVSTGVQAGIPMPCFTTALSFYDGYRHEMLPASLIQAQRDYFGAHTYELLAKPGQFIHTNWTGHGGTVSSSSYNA

[13] = viability loss with induced miR-34 in A549 – imaging, A549 dox-inducible miR-34, nuclei and caspase counts, primary screen (AID 1347080;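 active = compounds whose cell count with miR-34 switched on is under 0.7 times the count with it off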); settings: A549 miR-34 inducible, Hoechst nuclei count, 48 h
[14] = MELAS cybrid and Rieske KO viability enhancers – cell-based, MELAS cybrids, Rieske KO mouse fibroblasts, CellTiter-Glo, primary screen (AID 1508586;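 active = mean z-score across replicates of 1.96 or higher in either the MELAS or the Rieske mutant cell line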;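 also: z relative to plate mean and SD of compound and empty wells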); settings: low glucose
[15] = target: NAD(+) hydrolase SARM1 (Homo sapiens) (UniProt Q6SZW1); experiment: blocking NAD cleavage by SARM1 SAM-TIR – cell lysate, NAD-Glo luminescence (AID 1508614;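 active = compound whose remaining NAD level is above about 45 nM, limit read from the data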;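 also: higher remaining NAD means stronger inhibition of SARM1 NADase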); settings: SAM-TIR HEK293T lysate NADase, at 1 µM, stronger effect = higher value
Sequence of NAD(+) hydrolase SARM1 (Homo sapiens) (Q6SZW1 whole entry, looked up, the tested form may be a part): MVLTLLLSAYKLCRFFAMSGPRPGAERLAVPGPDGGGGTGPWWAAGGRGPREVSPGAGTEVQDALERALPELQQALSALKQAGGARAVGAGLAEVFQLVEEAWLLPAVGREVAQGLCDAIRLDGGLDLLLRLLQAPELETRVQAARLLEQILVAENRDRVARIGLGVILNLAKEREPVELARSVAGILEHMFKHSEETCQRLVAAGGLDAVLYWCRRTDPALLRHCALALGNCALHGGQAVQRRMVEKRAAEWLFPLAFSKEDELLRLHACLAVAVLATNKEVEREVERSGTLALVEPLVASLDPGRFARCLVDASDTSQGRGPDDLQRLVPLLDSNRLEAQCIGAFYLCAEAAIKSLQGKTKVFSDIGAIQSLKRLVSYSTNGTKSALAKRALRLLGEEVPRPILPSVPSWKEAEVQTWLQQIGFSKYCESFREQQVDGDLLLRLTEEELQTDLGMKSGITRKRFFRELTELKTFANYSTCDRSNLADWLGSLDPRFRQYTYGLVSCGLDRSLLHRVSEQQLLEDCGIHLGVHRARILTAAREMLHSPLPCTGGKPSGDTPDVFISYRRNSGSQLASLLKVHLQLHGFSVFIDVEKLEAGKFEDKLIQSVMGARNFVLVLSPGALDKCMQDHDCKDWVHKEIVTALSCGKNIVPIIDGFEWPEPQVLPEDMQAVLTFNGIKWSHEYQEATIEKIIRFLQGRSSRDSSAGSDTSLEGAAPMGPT

[16] = target: Mitogen-activated protein kinase 7 (Homo sapiens) (UniProt Q13164); experiment: Gal4-ERK5 driven luciferase induction – cell-based, HTS, primary screen (AID 1508626;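 active = luciferase signal above three times the same-plate solvent-only control wells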;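 also: luciferase driven by Gal4-ERK5 fusion binding five Gal4 sites before minimal TATA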); settings: HeLa Gal4-ERK5 transactivation, 18 h, at 5 µM, stronger effect = higher value
Sequence of Mitogen-activated protein kinase 7 (Homo sapiens) (Q13164 whole entry, looked up, the tested form may be a part): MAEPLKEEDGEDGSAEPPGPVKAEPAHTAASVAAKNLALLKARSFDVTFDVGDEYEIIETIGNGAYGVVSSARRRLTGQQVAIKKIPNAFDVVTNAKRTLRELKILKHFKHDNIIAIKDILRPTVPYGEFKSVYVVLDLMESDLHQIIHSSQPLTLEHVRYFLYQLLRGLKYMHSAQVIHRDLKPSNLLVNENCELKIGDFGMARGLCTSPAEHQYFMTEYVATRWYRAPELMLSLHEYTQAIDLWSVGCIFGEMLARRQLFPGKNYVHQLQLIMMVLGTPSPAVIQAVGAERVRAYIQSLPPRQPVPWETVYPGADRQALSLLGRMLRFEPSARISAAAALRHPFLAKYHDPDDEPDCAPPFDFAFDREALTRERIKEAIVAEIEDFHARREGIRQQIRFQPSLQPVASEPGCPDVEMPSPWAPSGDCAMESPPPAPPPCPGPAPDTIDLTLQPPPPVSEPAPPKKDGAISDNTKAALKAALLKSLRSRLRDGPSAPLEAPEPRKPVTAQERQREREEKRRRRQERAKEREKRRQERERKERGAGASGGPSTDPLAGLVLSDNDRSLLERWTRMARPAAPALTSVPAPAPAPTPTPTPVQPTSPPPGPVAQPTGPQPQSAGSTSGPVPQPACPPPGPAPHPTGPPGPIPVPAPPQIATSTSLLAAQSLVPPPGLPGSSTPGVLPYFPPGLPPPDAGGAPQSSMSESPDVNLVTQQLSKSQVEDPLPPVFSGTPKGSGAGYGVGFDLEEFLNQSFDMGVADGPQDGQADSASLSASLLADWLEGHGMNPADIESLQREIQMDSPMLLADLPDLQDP

F380Y = experiment: BK channel mutant inhibitors and activators – cell-based, U2OS BacMam, thallium flux, beta subunits, selectivity assay, profiling panel (AID 1259406); settings: U2OS BacMam BK variants, at 30 µM;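 also: initial slope of Thallos dye fluorescence rise after thallium is added; log ratio against the mean of 0.3% DMSO vehicle wells on the same plate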
F380Y/beta2Delta = experiment: as above; settings: U2OS BacMam BK variants, at 30 µM
[17] = target: Calcium-activated potassium channel subunit alpha-1 (Homo sapiens) + Leucine-rich repeat-containing protein 26 (Homo sapiens) (UniProt Q12791+Q2I0M4); experiment: as above; settings: U2OS BacMam BK variants, F380Y/Slo1WT/gamma1, at 30 µM
Sequence of Calcium-activated potassium channel subunit alpha-1 (Homo sapiens) + Leucine-rich repeat-containing protein 26 (Homo sapiens) (Q2I0M4 whole entry, looked up, one chain of several): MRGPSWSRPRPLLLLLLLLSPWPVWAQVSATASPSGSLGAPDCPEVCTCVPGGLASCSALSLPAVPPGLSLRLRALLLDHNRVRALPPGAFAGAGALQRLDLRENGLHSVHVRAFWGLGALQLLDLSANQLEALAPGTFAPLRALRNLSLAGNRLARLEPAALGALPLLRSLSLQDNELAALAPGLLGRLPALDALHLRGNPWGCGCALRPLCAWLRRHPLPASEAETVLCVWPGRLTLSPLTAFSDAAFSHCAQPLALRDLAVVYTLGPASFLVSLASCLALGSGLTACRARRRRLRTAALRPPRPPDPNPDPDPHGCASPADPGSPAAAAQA

[18] = EMT-state selective cytotoxicity in co-culture – imaging, PC-3E GFP, TEM4-18 mCherry, primary screen (AID 1345086;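 active = compounds killing one labelled cell type while sparing the other, by normalised counts and ratio limits, not self-fluorescent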;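 as to all read-outs here: cells exposed to compound for 72 h before imaging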;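 as to red/green cell ratio (normalised): normalised mesenchymal count divided by normalised epithelial count so high means epithelial killing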); settings: PC-3E GFP / TEM4-18 mCherry co-culture, imaging cell counts, at 1 µM; for red/green cell ratio (normalised): actives lie on both sides, counts scaled to control wells, 1 = unselective
[19] = stronger effect = lower value, cell number ratio, induced over uninduced
[20] = measured here: relative caspase fold change +Dox/-Dox
[21] = measured here: total cells with miR-34 induction, stronger effect = lower value
[22] = measured here: total cells without miR-34 induction
[23] = MELAS cybrid survival, CellTiter-Glo 48 h, stronger effect = higher value
[24] = Rieske KO mouse fibroblast survival, CellTiter-Glo 72 h
[25] = measured here: epithelial PC-3E GFP cell survival
[26] = measured here: mesenchymal TEM4-18 mCherry cell survival

CCOc1ccc2ccccc2c1C(=O)N[C@@H]1C(=O)N2[C@@H]1SC(C)(C)[C@@H]2C(=O)O
-0.47: z-score [14, 24]
9360 and 10500: cell count [13, 22]
0.1%: nuclear beta-catenin stimulation ([4]; stimulation, at 2 µM)
inactive: inhibition [1] -10.4% | inhibition [2] -6.58% | fluorescence ratio [3] 0.98 | nuclear beta-catenin stimulation ([4]; at 10 µM) -0.5% | insulin secretion stimulation [5] 0.3% | viability decrease [6] -12.1% | tube area decrease [7] -14.5% | GLP1 secretion stimulation [8] -2.2% | inhibition of viability [9] -10.6% | viability decrease (inhibition) [10] 39.8% | viability decrease (inhibition) [11] -29.8% | inhibition [12] -5.14% | fold change [13, 19] 1.06 and 0.86 | z-score [14, 23] 0.661 | remaining NAD [15] 10 nM | luciferase signal [16] 76 AU | log fold change Tl+ flux (F380Y) -0.0205 | log fold change Tl+ flux (F380Y/beta2Delta) -0.0424 | log fold change Tl+ flux [17] 0.0363
0.823 and 1.09: fold change [13, 20]
9950 and 9060: cell count [13, 21]

C[C@]12CCC(=O)C=C1CC[C@@H]1[C@@H]2C(=O)C[C@@]2(C)[C@H]1CC[C@]2(O)C(=O)CO
-0.104: z-score [14, 24]
1.3%: nuclear beta-catenin stimulation ([4]; stimulation, at 2 µM)
2.11 and 1.06: fold change [13, 20]
8880 and 10200: cell count [13, 22]
inactive: inhibition [1] -1.97% | inhibition [2] 2.76% | fluorescence ratio [3] 0.97 | nuclear beta-catenin stimulation ([4]; at 10 µM) -0.9% | insulin secretion stimulation [5] -3.1% | viability decrease [6] -9.9% | tube area decrease [7] 4.3% | GLP1 secretion stimulation [8] -2.4% | inhibition of viability [9] 4.4% | viability decrease (inhibition) [10] 6.5% | viability decrease (inhibition) [11] -2.6% | inhibition [12] 4.09% | fold change [13, 19] 0.98 and 0.917 | z-score [14, 23] 1.14 | remaining NAD [15] 10 nM | luciferase signal [16] 36 AU | log fold change Tl+ flux (F380Y) 0.0198 | log fold change Tl+ flux (F380Y/beta2Delta) 0.0238 | log fold change Tl+ flux [17] 0.0148
8700 and 9320: cell count [13, 21]

COc1cc(NC(C)CCCN)c2ncccc2c1 (stereo not drawn)
inactive: inhibition [1] -5% | inhibition [2] 0.29% | fluorescence ratio [3] 0.86 | nuclear beta-catenin stimulation ([4]; at 10 µM) 1.4% | insulin secretion stimulation [5] 0.4% | tube area decrease [7] 11.2% | GLP1 secretion stimulation [8] 2.7% | viability decrease (inhibition) [11] 47.3% | inhibition [12] -0.957% | red/green cell ratio (normalised) [18] 1.43 | z-score [14, 23] -0.353 and -0.329 and 0.456 | remaining NAD [15] 10 nM | luciferase signal [16] 32 AU | log fold change Tl+ flux (F380Y) -0.0858 | log fold change Tl+ flux [17] -0.0425
0.94: normalised cell number [18, 25]
1.34: normalised cell number [18, 26]
active: viability decrease [6] 102% | inhibition of viability [9] 97.2% | viability decrease (inhibition) [10] 71.5% | log fold change Tl+ flux (F380Y/beta2Delta) -0.141
-0.221 and -0.189 and 1.47: z-score [14, 24]
1.8%: nuclear beta-catenin stimulation ([4]; stimulation, at 2 µM)

Cn1c(=O)c2[nH]cnc2n(C)c1=O
inactive: inhibition [1] 0.45% | inhibition [2] -2.76% | fluorescence ratio [3] 1 | nuclear beta-catenin stimulation ([4]; at 10 µM) 1.1% | insulin secretion stimulation [5] 0.2% | viability decrease [6] 0.3% | tube area decrease [7] -10.1% | GLP1 secretion stimulation [8] -0.8% | inhibition of viability [9] 6% | viability decrease (inhibition) [10] 20.4% | viability decrease (inhibition) [11] -2.35% | inhibition [12] 4.58% | remaining NAD [15] 10 nM | luciferase signal [16] 96 AU | log fold change Tl+ flux (F380Y) 0.0321 | log fold change Tl+ flux (F380Y/beta2Delta) -0.0514 | log fold change Tl+ flux [17] -0.0341
0.3%: nuclear beta-catenin stimulation ([4]; stimulation, at 2 µM)

C[C@@H]1O[C@@H](OC[C@H]2O[C@@H](Oc3c(-c4ccc(O)c(O)c4)oc4cc(O)cc(O)c4c3=O)[C@H](O)[C@@H](O)[C@@H]2O)[C@H](O)[C@H](O)[C@H]1O
active: viability decrease [6] 56% | inhibition of viability [9] 70.9% | viability decrease (inhibition) [10] 59.4%
inactive: inhibition [1] 5.94% | inhibition [2] 11.4% | fluorescence ratio [3] 1.02 | nuclear beta-catenin stimulation ([4]; at 10 µM) 0% | insulin secretion stimulation [5] 0.6% | tube area decrease [7] 4.5% | GLP1 secretion stimulation [8] -1.2% | viability decrease (inhibition) [11] 44.7% | inhibition [12] 4.58% | remaining NAD [15] 10 nM | log fold change Tl+ flux (F380Y) -0.0319 | log fold change Tl+ flux (F380Y/beta2Delta) 0.0273 | log fold change Tl+ flux [17] -0.026
1.9%: nuclear beta-catenin stimulation ([4]; stimulation, at 2 µM)

CCS(=O)(=O)CCn1c([N+](=O)[O-])cnc1C
0.6%: nuclear beta-catenin stimulation ([4]; stimulation, at 2 µM)
-0.288 and 0.13 and -0.654: z-score [14, 24]
1.12: normalised cell number [18, 26]
1.27: normalised cell number [18, 25]
inactive: inhibition [1] -0.22% | inhibition [2] 1.18% | fluorescence ratio [3] 0.92 | nuclear beta-catenin stimulation ([4]; at 10 µM) 0.7% | insulin secretion stimulation [5] -2% | viability decrease [6] -16.5% | tube area decrease [7] -0.1% | GLP1 secretion stimulation [8] 2.3% | inhibition of viability [9] 6.2% | viability decrease (inhibition) [10] -14.6% | viability decrease (inhibition) [11] -1.25% | inhibition [12] -3.03% | red/green cell ratio (normalised) [18] 0.88 | z-score [14, 23] -0.299 and 0.791 and -0.0778 | remaining NAD [15] 10 nM | luciferase signal [16] 36 AU | log fold change Tl+ flux (F380Y) 0.0247 | log fold change Tl+ flux (F380Y/beta2Delta) -0.0231 | log fold change Tl+ flux [17] -0.0103

CC[C@H](C)C(=O)O[C@H]1C[C@H](O)C=C2C=C[C@H](C)[C@H](CC[C@@H](O)C[C@@H](O)CC(=O)O)[C@H]21
9020: cell count [13, 21]
0.983: fold change [13, 20]
inactive: inhibition [1] -3.56% | inhibition [2] -3.18% | fluorescence ratio [3] 1 | nuclear beta-catenin stimulation ([4]; at 10 µM) -0.7% | insulin secretion stimulation [5] 0.2% | viability decrease [6] -15.6% | tube area decrease [7] 22% | GLP1 secretion stimulation [8] -3.6% | inhibition of viability [9] 12.4% | viability decrease (inhibition) [10] 2.3% | viability decrease (inhibition) [11] 5.1% | inhibition [12] -4.46% | fold change [13, 19] 0.972 | z-score [14, 23] -0.583 | remaining NAD [15] 10 nM | luciferase signal [16] 36 AU | log fold change Tl+ flux (F380Y) -0.00852 | log fold change Tl+ flux (F380Y/beta2Delta) -0.0757 | log fold change Tl+ flux [17] 0.00396
-1.06: z-score [14, 24]
-0.3%: nuclear beta-catenin stimulation ([4]; stimulation, at 2 µM)
9270: cell count [13, 22]
